This is a sample that favours compounds with a hit; in the whole collection about 9.7% have one here.
M1 ag: agonists of M1 muscarinic receptor | CHO-M1 cells, Fluo-4 calcium fluorescence, agonist mode; stronger effect = higher value | B-score at 10 µM | 64,000 compounds, 3% hits | AID 626;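 active = fluorescence rise, raw or as B-score row- and column-corrected plate score, outside the 99.7% band of its plate's samples, either direction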
BAP1 inh: blocks human BAP1 ubiquitin-AMC hydrolysis; recombinant BAP1, Ub-AMC hydrolysis fluorescence kinetic; stronger effect = lower value; calls only at 20 µM; 72,000 compounds, 0.48% hits;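 active = activity remaining at or below 50% of control, provided the compound also passes the data quality filters; inactive = the rest, including low values that fail the filters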
WNV protease inh: inhibitors of West Nile virus NS2B-NS3 protease; WNV NS2B-NS3 protease, fluorogenic substrate Ex360/Em465; stronger effect = lower value; P06935; z-score (no concentration beside the values); 65,000 compounds, 0.18% hits; AID 577; in the data active = z-score below about -3
M1 antag: blocks the rat M1 muscarinic receptor response to acetylcholine; P08482; CHO-M1 cells, Fluo-4 calcium, ACh EC80 antagonist mode; stronger effect = lower value; B-score at 10 µM; 64,000 compounds, 3.4% hits; AID 628;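 active = calcium fluorescence response, raw or row-and-column corrected B-score, differing from the plate sample mean either way at a set confidence level, mostly lower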
Target sequence (P08482 whole entry, looked up): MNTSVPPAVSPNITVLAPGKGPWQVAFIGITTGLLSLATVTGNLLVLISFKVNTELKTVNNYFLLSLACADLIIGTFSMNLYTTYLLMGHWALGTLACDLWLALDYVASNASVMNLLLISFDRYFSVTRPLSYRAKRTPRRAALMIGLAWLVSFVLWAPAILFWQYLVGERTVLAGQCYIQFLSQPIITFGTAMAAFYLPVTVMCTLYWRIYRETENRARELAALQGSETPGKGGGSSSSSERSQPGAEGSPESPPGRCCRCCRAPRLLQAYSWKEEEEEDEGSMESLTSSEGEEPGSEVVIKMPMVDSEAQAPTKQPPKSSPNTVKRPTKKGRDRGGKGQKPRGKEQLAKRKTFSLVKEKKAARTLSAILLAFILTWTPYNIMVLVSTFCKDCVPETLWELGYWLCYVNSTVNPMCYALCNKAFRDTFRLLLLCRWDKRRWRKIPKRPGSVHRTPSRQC
Abs 340nm: compound absorbs light at 340 nm | 65,000 tested, under 10 active | compound absorbance at 340 nm, fold over control | AID 708 | fold change at 10 µM;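 active = at 10 µM dose, initial 340 nm absorbance at least 2 fold that of control wells; inactive = change under 2 fold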;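 note: initial absorbance extrapolated from kinetic A340 decline of NADH oxidation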
Fluor 339 460: intrinsic fluorescence of library compounds, ex339/em460 – biochemical, MLSMR library, data from DPM-DC assay, artefact control, profiling panel. 65,000 compounds, 5.5% hits. fluorescence fold increase at 10 µM. compound autofluorescence, ex339/em460 nm, NADH buffer; stronger effect = higher value; 1 = no-compound wells, NADH background;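 active = at 10 µM, mean starting fluorescence two-fold or more over control wells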;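 note: signal is the first read of a kinetic run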
Large screens that a line does not name were inactive.

COc1cccc(-n2c(C)nc3c(cnn3-c3ccc(C)cc3)c2=O)c1	none
CCc1ccccc1NC(=O)c1cccc(Cl)c1	none (no result: M1 ag, WNV protease inh, M1 antag, Abs 340nm, Fluor 339 460)
Cc1c(O)c(CN2CCCC2)cc2c1oc(=O)c1ccccc12	none
O=S(=O)(NCc1ccc(Br)cc1)c1ccc(F)cc1	none (no result: M1 ag, WNV protease inh, M1 antag, Abs 340nm, Fluor 339 460)
O=C(Nc1ccc2oc(=O)ccc2c1)c1ccco1	Fluor 339 460 2.8
O=c1c2ccccc2nc2c3ccccc3ncn12	Fluor 339 460 2.3 (no result: BAP1 inh)
COc1ccc2[nH]c(=O)c(C(c3nnnn3CC3CCCO3)N3CCc4ccccc4C3)cc2c1 (stereo not given)	Fluor 339 460 3 (not shown: BAP1 inh)
CCOC(=O)c1oc2nc3c(cc2c1N)COC(C)(C)C3	Fluor 339 460 2.8 (no result: M1 ag, M1 antag)
CCN(CC)S(=O)(=O)c1ccc2[nH]cc(C(=O)NCCN3CCCCC3C)c(=O)c2c1 (stereo not given)	Fluor 339 460 3
CCOC(=O)Nc1ccc(S(=O)(=O)Nc2cc(C)on2)cc1	none (not shown: BAP1 inh)
Cc1ccc(NC(=O)c2c(NC(=O)c3ccccc3)sc3c2CCC(C)C3)cc1 (stereo not given)	none (no result: M1 ag, WNV protease inh, M1 antag, Abs 340nm, Fluor 339 460)
c1ccc(Cc2nnc3sc(-c4ccc5c(c4)OCCO5)nn23)cc1	none
CCOC(=O)c1c(NC(=O)c2ccoc2C)sc2c1CCC(C(C)(C)C)C2 (stereo not given)	none (no result: M1 ag, WNV protease inh, M1 antag, Abs 340nm, Fluor 339 460)
CCN1C(=O)c2cccc3c(NS(=O)(=O)c4ccc([N+](=O)[O-])cc4)ccc1c23	none (no result: M1 ag, WNV protease inh, M1 antag, Abs 340nm, Fluor 339 460)
NC(=O)c1cc[n+](CC(=O)Nc2ccccc2C(=O)O)cc1	none (no result: M1 ag, WNV protease inh, M1 antag, Abs 340nm, Fluor 339 460)
COCc1cc(C)n(CC(=O)NC(C)c2ccccc2)c(=O)c1C#N (stereo not given)	Fluor 339 460 3.8 (not shown: BAP1 inh)
Cc1ccc(NC(=O)N(CCCN2CCOCC2)Cc2cc3cc4c(cc3[nH]c2=O)OCO4)cc1	Fluor 339 460 2.9 (not shown: BAP1 inh)
CCCNC(=O)N1CCN(c2nc(C(C)C)c3c(c2C#N)CC(C)(C)OC3)CC1	none
Cc1cccn2c(=O)c(C=Nc3ccc(Cl)cc3)c(NCCO)nc12	Fluor 339 460 2.7 (not shown: M1 ag, BAP1 inh, M1 antag)
CCc1cccc(C)c1-n1nnnc1C(C)(C)N(C)C	none (no result: M1 ag, WNV protease inh, M1 antag, Abs 340nm, Fluor 339 460)
CCCOc1cccc(C2C3=C(CC(C)(C)CC3=O)Nc3ccccc3N2C(C)=O)c1 (stereo not given)	none (no result: M1 ag, WNV protease inh, M1 antag, Abs 340nm, Fluor 339 460)
O=C(CN1CCOCC1)Nc1c2c(nc3ccccc13)N(Cc1ccccc1)CC2	Fluor 339 460 3.7 (not shown: BAP1 inh)
C=CCn1c(=O)n(CCOC)c(=O)c2sc3ccccc3c21	Fluor 339 460 2.4 (not shown: BAP1 inh)
COC(=O)C1=C(C)NC2=C(C(=O)CCC2)C1c1ccsc1 (stereo not given)	none
Cc1cccc(-c2c3c(=O)n(C)c(=O)n(C)c3cn2-c2ccccc2O)c1	Fluor 339 460 2.6
O=C(Nc1ccc2c(c1)C(=O)N(C1CCCCC1)C2=O)C1CCCO1 (stereo not given)	Fluor 339 460 2.5
CC(C)(C)c1cc(=O)n2c(C#N)c(C#N)nc2[nH]1	Fluor 339 460 5
Cc1cc(NC(=O)c2cc(-c3cccs3)nc3ccccc23)no1	Fluor 339 460 2
CCC(O)CNc1nc(-n2nc(C)cc2C)nc2sc3c(c12)CCCC3 (stereo not given)	none
COC(=O)C(C)Sc1nc(-c2ccc(OC)cc2)nc2c1c(=O)n(C)c(=O)n2C (stereo not given)	Fluor 339 460 3.6 (not shown: BAP1 inh)
c1csc(CNc2ncnc3sccc23)c1	none (no result: M1 ag, BAP1 inh, M1 antag)
COc1ccc(NC(=O)c2cc3cccc(OC)c3oc2=O)c(OC)c1	none (no result: M1 ag, WNV protease inh, M1 antag, Abs 340nm, Fluor 339 460)
CC(C)C(=O)Nc1cccc(NC(=O)CCN2C(=O)c3ccccc3S2(=O)=O)c1	M1 antag 1.38
Cc1ccc(C2Nc3ccccc3-c3nc4ccccc4n32)o1 (stereo not given)	Fluor 339 460 2.5 (not shown: BAP1 inh)
CCN(CC)C(=O)c1cc2c(=O)n3ccccc3nc2s1	Fluor 339 460 2.15
COc1ccc2[nH]c(=O)c(CN(CCCN(C)C)C(=O)Nc3ccc(F)cc3)cc2c1	Fluor 339 460 2.7 (not shown: BAP1 inh)
Cc1nn(-c2ccccc2)c2nc(N)c(C#N)c(-c3ccc(F)cc3)c12	Fluor 339 460 3.8 (not shown: M1 ag, BAP1 inh, M1 antag)
CCCCCc1c(C)nc(N2CCc3ccccc32)[nH]c1=O	M1 antag 1.5 (not shown: BAP1 inh)
Cc1nc(NC2=NCN(Cc3ccc4c(c3)OCO4)CN2)nc2ccccc12	M1 antag -9.17
CCCN1CCN(C(c2cc3cc(OCC)ccc3[nH]c2=O)c2nnnn2C2CCCCC2)CC1 (stereo not given)	Fluor 339 460 4.3 (not shown: BAP1 inh)
CCOc1ccc(C(=O)NCc2ccncc2)cc1	none
CCCC(=O)Nc1ccc(-c2nc3cc(C)ccc3o2)cc1	Fluor 339 460 2.34
O=C(C1CCN(c2ccc(N3CCOCC3)nn2)CC1)N1CCc2ccccc2C1	Fluor 339 460 4.7
COCC(=O)Nc1sc2c(c1C(=O)OC)CCCC2	none
CC(C)(c1ccc(O)cc1)c1ccc(Oc2ccc([N+](=O)[O-])cc2)cc1	none (no result: M1 ag, WNV protease inh, M1 antag, Abs 340nm, Fluor 339 460)
COc1cc(Sc2ccc(C)cc2)c(OC)cc1N	none
CCCCN(C)C(=O)c1c[nH]c2ccc(S(=O)(=O)N3CCOCC3)cc2c1=O	Fluor 339 460 2.2
CCOC(=O)C1=C(C)NC2=C(C(=O)CC(C)(C)C2)C1c1coc2ccc(C)cc2c1=O (stereo not given)	none (no result: M1 ag, WNV protease inh, M1 antag, Abs 340nm, Fluor 339 460)
C=C(C)c1cccc(C(C)(C)NC(=O)N2CCCCCC2)c1	none (no result: M1 ag, WNV protease inh, M1 antag, Abs 340nm, Fluor 339 460)
CCOC(=O)c1sc(C)c(C(=O)NCCCN2CCOCC2)c1N	Fluor 339 460 2.3
c1ccc(-c2cnc(-c3cccnc3)o2)cc1	Fluor 339 460 2.1
CCc1ccc(C2NC(=O)NC(C)=C2C(=O)OCCOc2ccccc2)cc1 (stereo not given)	none (no result: M1 ag, WNV protease inh, M1 antag, Abs 340nm, Fluor 339 460)
Cc1cc(NC(=O)CS(=O)(=O)c2cn(Cc3ccccc3Cl)c3ccccc23)no1	M1 antag 3.7
CCOC(=O)N1CCN(C(=O)c2cn(CCOC)c(=O)c3c2c2ccccc2n3C)CC1	Fluor 339 460 4.33 (not shown: BAP1 inh)
CC(=O)c1cccc(NC(=O)C2CCCC2)c1	none (no result: BAP1 inh)
c1nc(SCc2ccc3c(c2)OCO3)c2c3c(sc2n1)CCCC3	none (no result: M1 ag, WNV protease inh, M1 antag, Abs 340nm, Fluor 339 460)
O=C(CSc1nnc(-c2ccc(F)cc2)o1)Nc1ccc(S(=O)(=O)N2CCCC2)cc1	none
COCCOC(=O)c1cc(C(=O)c2cc(F)ccc2O)coc1=N	Fluor 339 460 2.4 (not shown: BAP1 inh)
Cc1c(Cl)cccc1-c1ccc(C(=O)Nc2ccc(Br)cn2)o1	none (no result: M1 ag, WNV protease inh, M1 antag, Abs 340nm, Fluor 339 460)
Cc1ccc(-c2cc(C(=O)NCCCn3ccnc3)c3cc(Br)ccc3n2)o1	Fluor 339 460 2.9
COc1ccccc1-c1cc(C(F)(F)F)nc(S(=O)(=O)CCCC(=O)Nc2cc(C)on2)n1	Fluor 339 460 3.7 (not shown: BAP1 inh)
CC(N=Cc1ccc(O)cc1)C12CC3CC(CC(C3)C1)C2 (stereo not given)	none (no result: M1 ag, WNV protease inh, M1 antag, Abs 340nm, Fluor 339 460)
